# Test results taken from ChEMBL document CHEMBL1157539, “Thousands of chemical starting points for antimalarial lead identification” (Nature, 2010).
# What was measured:
# Type in all cases: functional
# Plasmodium falciparum [1] = assay: GSK_TCMDC: Inhibition of Plasmodium falciparum 3D7 in whole red blood cells, using parasite LDH activity as an index of growth. Test compounds present at 2uM
# Plasmodium falciparum [2] = assay: GSK_TCMDC: Inhibition of Plasmodium falciparum Dd2 in whole red blood cells, using parasite LDH activity as an index of growth. Test compounds present at 2uM
# HepG2 = assay: GSK_TCMDC: Percent inhibition of human HepG2 cell line. Test compounds present at 10uM.
Structure (SMILES),Inhibition (Plasmodium falciparum [1]),Inhibition (Plasmodium falciparum [2]),Inhibition (HepG2)
COc1ccc(-c2cnn3ccc(Nc4cc(OC)c(OC)c(OC)c4)nc23)cc1OC,98%,100%,57%
COc1ccc2nccc([C@@H](O)CN3CCC(NCc4cc5ccccc5cn4)CC3)c2n1.O=C(O)C(=O)O,93%,14%,3%
O=C(Cn1cc(C(F)(F)F)cc(Cl)c1=O)N1CCN(S(=O)(=O)c2ccc(Cl)cc2)CC1,99%,69%,14%
Cc1cccc(C(=O)Nc2ccnc(N3CCC(N(C)Cc4ccc(C#N)cc4)CC3)c2)c1.O=C(O)C(F)(F)F,94%,6%,12%
N=C(N)c1ccc(C=Cc2ccc(C(=N)N)cc2O)cc1.O=S(=O)(O)CCO,92%,80%,10%
O=C(/C=C/c1ccc(Cl)c(Cl)c1)NCCCCCN1CCC(CCNC(=O)/C=C/c2ccc(Cl)c(Cl)c2)CC1,100%,56%,68%
COc1cc2nc(SCCCC#N)n(C3CCCCCC3)c(=N)c2cc1OC,89%,9%,0%
Cc1nc(-c2cccc(Nc3nccc(NCC(O)c4ccc(C(F)(F)F)cc4)n3)c2)cs1 (stereo not drawn),100%,99%,33%
CS(=O)(=O)N(c1cccc(F)c1)c1cc(C(=O)N[C@@H](Cc2ccccc2)[C@H](O)CNCc2cccc(C(F)(F)F)c2)cc(N2CCCC2=O)c1.O=CO,98%,92%,14%
Cc1cc2nc(-c3cc(-c4cccc(NS(C)(=O)=O)c4)cnc3N)[nH]c2cc1C,100%,32%,43%
Br.COc1ccc(OCCCON2C(=N)N=C(N)NC2(C)C)cc1,97%,94%,55%
O=C(NCCCCN1CCC(c2ccc3c(c2OCCO)CCCC3)CC1)c1sc(-c2ccc(C(F)(F)F)cc2)nc1CO,95%,20%,37%
CCN(CC)CCN(Cc1ccc(-c2ccc(C(F)(F)F)cc2)cc1)C(=O)Cn1cc(CCCCc2cccc(F)c2F)c(=O)c2ccccc21.O=C(O)C(O)C(O)C(=O)O,90%,22%,18%
O=C(CCn1cncn1)N1CCCC(c2[nH]c3ccccc3c2-c2ccncc2)C1 (stereo not drawn),97%,79%,1%
COc1cc(C=CC(=O)N2CCN(Cc3cccc(C)c3)CC2)ccc1OCc1c(C)noc1C,86%,95%,8%
CC(C)COc1ccc(Cl)cc1Cc1ccc(-c2nc3cc(CCN(C)C)ccc3[nH]2)o1.Cl,92%,7%,10%
COc1ccc2c(N/N=C/c3cccc([N+](=O)[O-])c3)ccnc2c1,100%,99%,0%
COc1ccc(CNCc2cccc(-c3csc(-c4nc5ccccc5[nH]4)c3)c2)cc1.O=C(O)C(F)(F)F,100%,22%,17%
CN1CCCC1CCNC(=O)[C@H](CC1CCCCC1)NC(=O)c1ccc(O)c(-c2ccc(Cl)c(Cl)c2)c1 (stereo partly drawn),98%,35%,0%
NC(=O)Nc1ccc2c(Nc3ccc(OCc4ccccc4)cc3)ncnc2c1,84%,20%,0%
COc1ccccc1NC(=O)Nc1ccc(-c2cccc(-c3nc4ccccc4[nH]3)c2)cc1,100%,25%,42%
